We go through 43 compounds from PubChem BioAssay.

Test [1] concerns the target Tumor necrosis factor receptor superfamily member 10B (Homo sapiens) (UniProt O14763). Briefly: viability loss of caspase-8 NB7 cells with TRAIL – with/without TRAIL, luminescence panel, confirmation (AID 651596). The conditions noted are these: NB7 neuroblastoma + caspase-8, TRAIL sensitization, NB7 Caspase-8, with TRAIL, mean of runs, at 10 µM, stronger effect = higher value.
Assay in test [2]: as above
Conditions: NB7 neuroblastoma + caspase-8, without TRAIL, NB7 Caspase-8, without TRAIL, mean of runs, at 10 µM.

Chain of Tumor necrosis factor receptor superfamily member 10B (Homo sapiens) (O14763 whole entry, looked up): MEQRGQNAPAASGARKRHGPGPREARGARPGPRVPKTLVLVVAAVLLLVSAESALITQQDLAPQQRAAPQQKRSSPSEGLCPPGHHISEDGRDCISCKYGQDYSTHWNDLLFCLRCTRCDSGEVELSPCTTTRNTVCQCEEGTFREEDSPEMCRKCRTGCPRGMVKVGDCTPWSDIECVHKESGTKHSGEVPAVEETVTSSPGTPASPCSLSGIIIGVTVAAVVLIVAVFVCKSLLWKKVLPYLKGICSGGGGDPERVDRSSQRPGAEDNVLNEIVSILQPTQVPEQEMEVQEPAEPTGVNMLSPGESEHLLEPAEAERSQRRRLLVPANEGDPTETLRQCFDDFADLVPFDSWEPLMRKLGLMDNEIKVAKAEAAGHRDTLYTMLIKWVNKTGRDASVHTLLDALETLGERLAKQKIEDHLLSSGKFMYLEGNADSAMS

`CCCc1cc(=O)[nH]c(SCC(=O)Nc2cc(S(=O)(=O)N3CCCCC3)ccc2C)n1`: the activity in test [1] was 3.67%; in test [2], -4.17%.
On to `CCCCCCCCC(c1nc2ccccc2[nH]1)N1CCN=C1c1cc2ccccc2[nH]1` (stereo unspecified), for which the activity was 54.9% in test [1] and 84.8% in test [2].
As for `CCCCNC(=O)c1ccc(Cn2c(=S)[nH]c3c([nH]c4ccc(OC)cc43)c2=O)cc1`, the activity was 76.7% in test [1] and 63.2% in test [2].
The like results for `Clc1ccc(-c2nnc(-c3ccccc3)o2)c(Cl)c1` were, in that order, 81.8% and 79%.
The like results for `CCOc1ccc2nc(NC(=O)c3ccc(C)o3)sc2c1` were, in that order, 61.1% and 52.9%.
For `CC(C)C[C@H]1CNC(=S)N1C[C@H]1CCCN1C[C@H](Cc1ccccc1)N1C[C@H](Cc2ccc(O)cc2)N(CC2CCCCC2)C1=S`, in that order: -0.175% and -1.23%.
In the case of `COc1cc(/C=C2\Oc3ccc(C#Cc4ccc(O)cc4)cc3C2=O)cc(OC)c1`, the activity was 80.5% in test [1] and 83.2% in test [2].
With `O=C(Nc1ccc(F)cc1)c1nc(S(=O)(=O)Cc2ccccc2)ncc1Cl`, the activity in test [1] turned out to be 57%; in test [2], 94.9%.
Regarding `CC1(C)N=C(N)N=C(N)N1c1ccc(OCC(=O)Nc2ccccc2)c(Cl)c1`, the activity in test [1] was 78.5%; in test [2] it was 82.3%.
The like results for `O=C(/C=C/Nc1ccccc1F)c1ccc(Br)cc1` were, in that order, 62.2% and 59.5%.
For `O=C(COc1cc(F)ccc1[N+](=O)[O-])Nc1cc(S(=O)(=O)N2CCCC2)ccc1Cl`, in that order: 26.4% and 2.77%.
For `CCOc1cc(CNCCc2ccc(S(N)(=O)=O)cc2)ccc1OCc1ccc(Cl)cc1`, in that order: 65.4% and 84.1%.
As for `CSc1nc(NCCN(C)C)c2sc3nc(-c4ccco4)c4c(c3c2n1)CCC4`, the activity stood at 80.2% in test [1] and 98.5% in test [2].
Consider `Cc1ccc2nc(-c3ccccc3)nn2c1`, for which the activity was 83.9% in test [1] and 80.3% in test [2].
`CC(C)c1ccc2c(c1)CC[C@H]1[C@](C)(CN)CCC[C@]21C`: the activity was 33.8% in test [1] and 97.2% in test [2].
As to `Cc1cc2ncc(-c3ncc(C(F)(F)F)cc3Cl)cn2n1`, the values for the activity in test [1] and in test [2] were 45.7% and 41.9%, respectively.
The like results for `Cc1cc(NC(=O)c2ccc(S(=O)(=O)N3CCCC3)cc2)nc2c1c(=O)oc1ccccc12` were, in that order, 69.5% and 58.2%.
The like results for `O=C(Nc1ccccn1)c1ccc2c(c1)OCCO2` were, in that order, 49.8% and 47.5%.
On to `Fc1cccc(CSc2nc3ccncc3[nH]2)c1`, for which the activity in test [1] was determined as 55.2%; in test [2] it was 54.4%.
Take `CC(C)C(=O)N1CCN(c2ccc(NC(=O)c3ccc([N+](=O)[O-])o3)cc2Cl)CC1`: the figures for the activity in test [1] and in test [2] were 75.4% and 97.5%, respectively.
The like results for `COc1cc(NCCCCC(C)N)c2nccc(C)c2c1` (stereo unspecified) were, in that order, 38% and 45.6%.
The like results for `CCN(CC)c1ccc(/C=N/NC(=O)c2ccccn2)cc1` were, in that order, 57.3% and 45.4%.
The like results for `CC1CCC(C(C)C)C(OC(=O)Cn2c(-c3ccccc3)[n+](C)c3ccccc32)C1` (stereo unspecified) were, in that order, 70.2% and 61.2%.
As to `CSc1nnc(NC(=O)c2nc(S(=O)(=O)Cc3ccccc3F)ncc2Cl)s1`, the figures for the activity in test [1] and in test [2] were 80.3% and 58.1%, respectively.
For `Cc1ccccc1Nc1nn2c(=O)c3ccccc3nc2s1`, in that order: 54.2% and 62.8%.
For `Cc1cccnc1NC(=S)NC(=O)c1cccs1`, in that order: 73.2% and 66.8%.
For the compound `O=C(NCC1CC1)c1ccc2c3n(nc2c1)-c1ccccc1CO3`, the activity stood at 89.8% in test [1] and 89.5% in test [2].
As for `CCN(CC)c1ccc(NC(=O)c2ccco2)cc1`, the activity in test [1] is 53.6%; in test [2], 50.3%.
As for `Nc1ccccc1C(=O)NN=Cc1cccnc1`, the figures for the activity in test [1] and in test [2] were 63.5% and 58.7%, respectively.
The like results for `C=CCNc1ncnc2c1ncn2C1OC(CO)C(O)C1O` (stereo unspecified) were, in that order, 46.8% and 60.6%.
For `CN(C(=O)c1ccccc1)c1nc2ccccc2s1`, the activity in test [1] was determined as 84.3%; in test [2], 72.3%.
For `OCC1OC(n2ccc3c2ncn2ncnc32)C(O)C1O` (stereo unspecified), in that order: 93.8% and 95.3%.
For `CC(=O)Nc1ccc2nc(-c3ccccc3)cn2c1`, in that order: 46.1% and 52.6%.
Take `CS(=O)(=O)c1ccc2nc(NC(=O)c3cccc([N+](=O)[O-])c3)sc2c1`: the activity in test [1] amounted to 69.4%; in test [2] it was 71.3%.
As for `CCc1nc(N)nc(N)c1-c1ccc(NCCN)c([N+](=O)[O-])c1`, the activity was determined as 80.7% in test [1] and 81.5% in test [2].
For `O=C(N/N=C/c1cccc(O)c1)c1ccc2c(c1)OCCO2`, in that order: 93.8% and 90.7%.
The like results for `N=c1n(CC(=O)c2ccc(Br)s2)c2ccccc2n1Cc1ccccc1` were, in that order, 20.9% and 20.6%.
With `O=C(Nc1ccc(N2CCN(C(=O)c3cccs3)CC2)cc1)c1ccc([N+](=O)[O-])o1`, the values for the activity in test [1] and in test [2] were 86.7% and 99.8%, respectively.
In the case of `c1ccc2oc(-c3csc(N4CCOCC4)n3)cc2c1`, the figures for the activity in test [1] and in test [2] were 67.7% and 51.3%, respectively.
As for `Cc1cccc(NC(=S)N/N=C/c2ccc([N+](=O)[O-])s2)c1`, the figures for the activity in test [1] and in test [2] were 37.4% and 36.1%, respectively.
With `Cc1ccc2nc(-c3ccc(NC(=O)CCN4C(=O)c5ccccc5C4=O)cc3)sc2c1`, the activity came to 73.7% in test [1] and 63.9% in test [2].
For `O=C(N/N=C/c1cccnc1)c1ccc2c(c1)OCCO2`, in that order: 76.2% and 67%.
Regarding `CC[C@]12c3[nH]c4ccc(Cl)cc4c3CCN1C(=O)[C@@H](CC(=O)NCc1cccc(C(F)(F)F)c1)C[C@@H]2C(=O)N1CCN(C(=O)c2ccco2)CC1`, the activity in test [1] stood at 71%; in test [2], 68.7%.
